Measured values published in PubChem BioAssay (NCI).
About 79,000 compounds went through this panel and 15% of them were active in at least one assay; those are over-represented in the sample as a whole. Activity calls are given as the source filed them. No stated cut-off is given here; in the data, active means growth inhibition above about 70%; inactive means the rest.

Legend:
[1] = NCI Yeast Anticancer Drug Screen. Data for the rad52 strain (AID 147);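 further: 0% = growth of vehicle-treated control cultures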; conditions: S. cerevisiae rad52 mutant growth inhibition, hits give high values
Procedure, shortened: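 Yeast strain carrying a DNA damage repair alteration was exposed to test compounds. Growth inhibition was measured relative to vehicle-treated controls.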

[2] = NCI Yeast Anticancer Drug Screen. Data for the wt1 strain (AID 149);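 further: 0% = growth of vehicle-treated wt1 cultures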; conditions: S. cerevisiae wt1 strain (SPY 50644) growth inhibition, hits give high values
Procedure, shortened: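 Growth inhibition read against vehicle controls after compound exposure of the wt1 yeast strain.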

[3] = NCI Yeast Anticancer Drug Screen. Data for the rad50EPP+ strain (AID 151);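 further: 0% = growth of vehicle-treated control cultures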; conditions: S. cerevisiae rad50 mutant strain, hits give high values
Procedure, shortened: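 Yeast strain carrying rad50 alteration (rad50EPP+) exposed to compounds; growth inhibition measured relative to vehicle-treated controls.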

[4] = NCI Yeast Anticancer Drug Screen. Data for the mgt1 strain (AID 153); conditions: S. cerevisiae mgt1 mutant growth inhibition, hits give high values
Procedure, shortened: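 Yeast mgt1 strain (DNA repair/cell-cycle alteration panel) exposed to compounds; growth inhibition measured relative to vehicle-treated controls.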

[5] = NCI Yeast Anticancer Drug Screen. Data for the rad50 strain (AID 155);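 further: 0% = growth of vehicle-only cultures of the same strain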; conditions: S. cerevisiae rad50 strain growth inhibition, hits give high values
Procedure, shortened: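 Readout: growth inhibition relative to vehicle-treated cultures. Compound exposure was carried out in a genetically defined yeast strain deficient in DNA damage repair.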

[6] = NCI Yeast Anticancer Drug Screen. Data for the mec2-1 strain (AID 157); conditions: S. cerevisiae mec2-1 strain, hits give high values
Procedure, shortened: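 mec2-1 yeast strain, carrying an alteration in DNA damage repair or cell cycle control, was exposed to compounds; growth inhibition was measured relative to vehicle-treated controls.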

[7] = NCI Yeast Anticancer Drug Screen. Data for the rad14 strain (AID 159);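 further: 0% = growth of vehicle-treated control cultures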; conditions: S. cerevisiae rad14 strain growth inhibition, hits give high values
Procedure, shortened: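 Growth inhibition vs vehicle controls; genetically altered yeast strain (DNA damage repair defect) treated with test compounds.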

[8] = NCI Yeast Anticancer Drug Screen. Data for the sgs1 mgt1 strain (AID 161);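 further: 0% = growth of cultures given vehicle only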; conditions: S. cerevisiae sgs1 mgt1 strain, hits give high values
Procedure, shortened: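 Percent growth inhibition was derived by comparing compound-exposed mutant yeast with vehicle-exposed cultures. The strain carries alterations in DNA damage repair.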

[9] = NCI Yeast Anticancer Drug Screen. Data for the CLN2oe strain (AID 163);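 further: 0% = growth of vehicle-only control cultures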; conditions: S. cerevisiae CLN2oe strain, hits give high values
Procedure, shortened: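 Yeast cells carrying a defined cell-cycle control alteration were exposed to test compounds. Growth inhibition was scored against vehicle-treated control cultures.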

[10] = NCI Yeast Anticancer Drug Screen. Data for the cln2 rad14 strain (AID 165);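 further: 0% = growth equal to vehicle treated cultures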; conditions: S. cerevisiae cln2 rad14 strain, hits give high values
Procedure, shortened: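 Yeast carrying cln2 and rad14 alterations (cell cycle control and DNA damage repair) were exposed to compounds. Growth inhibition was measured against vehicle-treated controls.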

[11] = NCI Yeast Anticancer Drug Screen. Data for the bub3 strain (AID 167); conditions: S. cerevisiae bub3 mutant strain, hits give high values
Procedure, shortened: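 Readout: yeast growth inhibition, expressed relative to vehicle-only wells. The test organism is a mutant strain from a panel with lesions in DNA repair or checkpoint genes.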

[12] = NCI Yeast Anticancer Drug Screen. Data for the wt2 strain (AID 169);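 further: 0% = growth of vehicle-treated yeast cultures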; conditions: S. cerevisiae wt2 strain growth inhibition, hits give high values
Procedure, shortened: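 Yeast cells were exposed to test compounds, and growth inhibition was measured relative to vehicle-treated controls.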

[13] = NCI Yeast Anticancer Drug Screen. Data for the mlh1 strain (AID 171);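 further: 0% = growth of vehicle-treated control cultures of the same strain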; conditions: S. cerevisiae mlh1 strain growth inhibition, hits give high values
Procedure, shortened: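 Yeast carrying a defined genetic alteration in DNA damage repair or cell cycle control were exposed to test compounds. Growth inhibition was measured relative to vehicle-treated controls.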

[14] = NCI Yeast Anticancer Drug Screen. Data for the sgs1 strain (AID 173);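 further: 0% = growth of vehicle-only control cultures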; conditions: S. cerevisiae sgs1 mutant, hits give high values
Procedure, shortened: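 Yeast mutant strains carrying defined defects in DNA damage repair or cell cycle control were exposed to test compounds. Growth inhibition was scored against vehicle-treated controls.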

[15] = NCI Yeast Anticancer Drug Screen. Data for the mlh1 rad18 strain (AID 175); conditions: S. cerevisiae mlh1 rad18 strain growth inhibition, hits give high values
Procedure, shortened: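 Growth inhibition of the yeast strain was measured after compound exposure and expressed relative to vehicle-treated controls. The strain carries defined defects in DNA damage repair.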

[16] = NCI Yeast Anticancer Drug Screen. Data for the rad18 strain (AID 177); conditions: S. cerevisiae rad18 mutant growth inhibition, hits give high values
Procedure, shortened: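 Yeast carrying a defined DNA damage repair alteration were exposed to compounds. Growth inhibition was expressed relative to vehicle-treated controls.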

[17] = at 5.0 µM (retest, dose inferred, filed as 0.5)
[18] = at 50.0 µM (retest, dose inferred, filed as 5.0)

Measured: growth inhibition

O=C(Nn1c(-c2ccccc2)nc2ccccc2c1=O)c1ccc(CS)cc1
inactive: [1]; at 1.2 µM 5% | [1]; at 3.7 µM 20% | [1]; at 11.0 µM 12% | [1]; at 33.0 µM 53% | [2]; at 1.2 µM -4% | [2]; at 3.7 µM -6% | [2]; at 11.0 µM -1% | [2]; at 33.0 µM 23% | [3]; at 1.2 µM -2% | [3]; at 3.7 µM 6% | [3]; at 11.0 µM 5% | [3]; at 33.0 µM 31% | [4]; at 1.2 µM -9% | [4]; at 3.7 µM -19% | [4]; at 11.0 µM -17% | [4]; at 33.0 µM 23% | [5]; at 1.2 µM -5% | [5]; at 3.7 µM 2% | [5]; [17] -35% | [5]; at 11.0 µM 8% | [5]; at 33.0 µM 47% | [5]; [18] 10% | [6]; at 1.2 µM -4% | [6]; at 3.7 µM -17% | [6]; [17] -23% | [6]; at 11.0 µM -15% | [6]; at 33.0 µM 24% | [6]; [18] 34% | [6]; at 50.0 µM 43.4% | [7]; at 1.2 µM -16% | [7]; at 3.7 µM -16% | [7]; at 11.0 µM -19% | [7]; at 33.0 µM 21% | [8]; [17] -11% | [8]; [18] 27% | [8]; at 50.0 µM 60.2% | [9]; at 1.2 µM -11% | [9]; at 3.7 µM 10% | [9]; at 11.0 µM 0% | [9]; at 33.0 µM 20% | [10]; [17] 19% | [10]; [18] 40% | [10]; at 50.0 µM 27.5% | [11]; at 1.2 µM -7% | [11]; at 3.7 µM -14% | [11]; [17] -12% | [11]; at 11.0 µM -13% | [11]; at 33.0 µM 47% | [11]; at 50.0 µM 50.8% | [12]; at 1.2 µM 9% | [12]; at 3.7 µM 6% | [12]; at 11.0 µM 9% | [12]; at 33.0 µM 34% | [13]; at 1.2 µM 9% | [13]; at 3.7 µM 7% | [13]; at 11.0 µM 10% | [13]; at 33.0 µM 53% | [14]; at 1.2 µM 15% | [14]; at 3.7 µM 8% | [14]; at 11.0 µM 21% | [14]; at 33.0 µM 65% | [15]; [17] -22% | [15]; at 50.0 µM 48% | [16]; at 1.2 µM 15% | [16]; at 3.7 µM 16% | [16]; at 11.0 µM 14% | [16]; at 33.0 µM 62%
active: [1]; at 100.0 µM 98% | [2]; at 100.0 µM 98% | [3]; at 100.0 µM 76% | [4]; at 100.0 µM 97% | [5]; at 50.0 µM 79.2% | [5]; at 100.0 µM 98% | [6]; at 100.0 µM 97% | [7]; at 100.0 µM 97% | [9]; at 100.0 µM 97% | [11]; [18] 81% | [11]; at 100.0 µM 98% | [12]; at 100.0 µM 98% | [13]; at 100.0 µM 98% | [14]; at 100.0 µM 98% | [15]; [18] 74% | [16]; at 100.0 µM 98%
